HT1080NT lethal = kills 2HG-producing HT-1080-NT fibrosarcoma cells. HT-1080-NT fibrosarcoma viability, CellTiter-Glo ATP luminescence, 48 h. Potency, µM (series often up to 46.1 µM), for the others: at the highest dose activity, negative = less viability, most hits filed as cytotoxic. hit rate 1.6% among 360,000;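 further: NT is the 2HG producing partner of a matched IDH1 knockdown line; 0% = DMSO-treated cells and -100% = media-only wells without cells; nearly all actives have a fitted effect of over 55% in size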
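Viability by CellTiter-Glo luminescence after 48 h compound exposure at 37C of HT-1080-NT cells (750/well, RPMI, 5% FBS). % activity scaled between DMSO wells and medium-only wells, then curve-fitted and categorized by curve class.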
TDP1 cell CPT = growth inhibition of DT40 Tdp1-/-;hTDP1 cells with camptothecin (screen for TDP1 inhibitors) | Potency, µM (top dose mostly 46.2 µM), without a hit: at the highest dose activity change, negative = growth inhibition, hits mostly inhibitors | hit rate 12% among 420,000 | chicken DT40 Tdp1-/-;hTDP1 cells + 20 nM CPT, ATP luminescence, 48 h | AID 686979; further: nearly all actives have a fitted effect of over 55% in size
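Cell growth measured by CellTiter-Glo luminescence after a minimum 48 h, 37 C compound exposure with 20 nM CPT in Tdp1-knockout DT40 cells stably expressing hTDP1, seeded 400/well; qHTS titration format.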
DT40 TDP1 no CPT = qHTS for Inhibitors of human tyrosyl-DNA phosphodiesterase 1 (TDP1): qHTS in cells in absence of CPT; DT40 Tdp1-/- hTDP1 cells, no CPT, ATP luminescence, 48 h; Potency, µM (titrated, usually from 46.2 µM), for inactives: at the highest dose activity change, negative = growth inhibition, hits mostly inhibitors; hit rate 15% among 420,000; further: nearly all actives have a fitted effect of over 55% in size
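Compound effects on proliferation are scored in DT40 Tdp1-/-;hTDP1 cells in the absence of CPT. ATP levels (CellTiter-Glo luminescence) are recorded after a ≥48 hr, 37 °C incubation.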
KB-3-1 cytotox = kills parental KB-3-1 adenocarcinoma cells. KB-3-1 viability, CellTiter-Glo ATP luminescence, 72 h. Potency, µM (highest dose often 46.1 µM), hits mostly cytotoxic. hit rate 1.4% among 400,000. AID 1347075; further: nearly all actives have a fitted effect of over 60% in size
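Cells are dispensed, compounds pinned in, plates held at 37 °C for 72 h, then CellTiter-Glo is added and luminescence read after 10 minutes. Cell line: parental KB-3-1 in phenol-red-free DMEM, 10% FBS.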
KB-V1 MDR tox = KB-V1 MDR subline cytotoxicity; KB-V1 MDR cells viability, CellTiter-Glo, 72 h; Potency, µM (top dose mostly 46.1 µM), hits mostly cytotoxic; hit rate 3.4% among 400,000; AID 1347076; further: nearly all actives have a fitted effect of over 60% in size
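Readout: CellTiter-Glo luminescence, 10 min after addition. Cells: KB-V1 MDR subline, 72 h at 37 degrees C with compound. Analysis: corrected, normalized data fitted to concentration-effect curves.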
HT1080 IDH1KD tx = kills HT-1080 cells with IDH1 knockdown. Potency, µM (top dose mostly 46.1 µM), without a hit: top-dose activity, negative = toxicity, most hits filed as cytotoxic. HT-1080 IDH1 knockdown viability, ATP luminescence, 48 h. hit rate 2% among 360,000;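 further: 0% = DMSO wells and -100% = cell-free medium wells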
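Viability of IDH1-knockdown HT-1080 fibrosarcoma cells was assessed by CellTiter-Glo after 48 h at 37 °C with titrated compound; concentration-effect curves were classified by fit quality and response size.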
An asterisk follows results filed as active; [ ] = remark or other dose. Compounds with a hit are over-represented: about 19% of the library has one in this group of screens. The call rests on the fitted dose curve; in most records, active means well fitted curve in the direction sought with a large enough effect; inconclusive means small, poorly fitted or top-dose-only effect, or another doubt; inactive means no such curve, though single readings can be large; an effect the other way counts as inactive or inconclusive. Unless noted, on the % scale 0 is the no-effect control and ±100 the full control effect; potency means the concentration at half of the fitted maximal effect.

How did Cc1ncc2c(c1CNC(=O)CN1CCCC1)CCN(C(=O)c1ccc(F)cc1F)C2 do in these assays?
TDP1 cell CPT: -5.6%[9.04 µM]; DT40 TDP1 no CPT: -16.2%

What do the screens show for `O=C(c1cnn2c(C(F)(F)F)cc(-c3ccc4c(c3)OCO4)nc12)N1CCCCC1`?
HT1080NT lethal: 6.5%; TDP1 cell CPT: inconclusive; DT40 TDP1 no CPT: -22.9%; KB-3-1 cytotox: inactive; KB-V1 MDR tox: inactive; HT1080 IDH1KD tx: 4.4%

How did COc1cc(NC(=O)c2ccccc2-c2ccccc2)cc(OC)c1 do in these assays?
HT1080NT lethal: 5.3%; TDP1 cell CPT: inconclusive; DT40 TDP1 no CPT: inconclusive; KB-3-1 cytotox: inactive; KB-V1 MDR tox: 11.6µM*; HT1080 IDH1KD tx: 2.3%

Results for CCOc1ccc2nc(N3CCCC(C(=O)Nc4cc(Cl)c(OC)cc4OC)C3)sc2c1 (stereo not given) ?
TDP1 cell CPT: 18.4µM*; DT40 TDP1 no CPT: 13µM*; KB-3-1 cytotox: inactive; KB-V1 MDR tox: inactive

What do the screens show for `Cc1n(C)c2cc(Cl)ccc2[n+]1Cc1ccccc1`?
HT1080NT lethal: 1.3%; TDP1 cell CPT: inconclusive; DT40 TDP1 no CPT: 23.1µM*; KB-3-1 cytotox: inconclusive; KB-V1 MDR tox: inactive; HT1080 IDH1KD tx: -10.1%

What do the screens show for `CC1CCCC(C)N1C(=O)COC(=O)Cc1ccc(Cl)cc1` (stereo not given)?
HT1080NT lethal: 8.7%; TDP1 cell CPT: -19.9%; DT40 TDP1 no CPT: 6.0%; KB-3-1 cytotox: inactive; KB-V1 MDR tox: inactive; HT1080 IDH1KD tx: -1.5%

How did COc1ccc(NC(=O)c2oc3ccccc3c2NC(=O)c2cc(=O)c3c(C)cc(C)cc3o2)cc1 do in these assays?
TDP1 cell CPT: inconclusive; DT40 TDP1 no CPT: 2.91µM*; KB-3-1 cytotox: inactive; KB-V1 MDR tox: inactive

Results for Cc1cc(C(F)(F)F)n2nc(-c3sccc3-n3cccc3)cc2n1 ?
HT1080NT lethal: 4.6%; TDP1 cell CPT: -12.4%; DT40 TDP1 no CPT: inconclusive; KB-3-1 cytotox: inactive; KB-V1 MDR tox: inactive; HT1080 IDH1KD tx: 11.3%

What do the screens show for `CC1CCOC(c2coc3ccccc3c2=O)O1` (stereo not given)?
HT1080NT lethal: -23.2%; TDP1 cell CPT: -4.0%; DT40 TDP1 no CPT: -10.4%; KB-3-1 cytotox: inactive; KB-V1 MDR tox: inconclusive; HT1080 IDH1KD tx: -20.2%

What do the screens show for `Oc1ccc2ccccc2c1C=Nc1cc(C(F)(F)F)ccc1N1CCCC1`?
HT1080NT lethal: -28.7%; TDP1 cell CPT: -3.7%; DT40 TDP1 no CPT: -5.9%; KB-3-1 cytotox: inactive; KB-V1 MDR tox: inactive; HT1080 IDH1KD tx: inconclusive

How did CN(Cc1ccccc1F)Cc1cc(=O)oc2cc(O)c(Cl)cc12 do in these assays?
HT1080NT lethal: -5.3%; TDP1 cell CPT: 14.6µM*; DT40 TDP1 no CPT: 16.4µM*; KB-3-1 cytotox: inconclusive; KB-V1 MDR tox: inactive; HT1080 IDH1KD tx: -12.4%

Results for COc1cccc(CN(C)C(=O)CCNC(=O)c2ccco2)c1 ?
HT1080NT lethal: 3.8%; TDP1 cell CPT: 1.1%; DT40 TDP1 no CPT: 3.7%; KB-3-1 cytotox: inactive; KB-V1 MDR tox: inactive; HT1080 IDH1KD tx: 3.6%

What do the screens show for `COc1ccc(NS(=O)(=O)c2cccc(C(=O)O)c2)cc1`?
HT1080NT lethal: 5.5%; TDP1 cell CPT: 3.1%; DT40 TDP1 no CPT: -3.5%; KB-3-1 cytotox: inactive; KB-V1 MDR tox: inactive; HT1080 IDH1KD tx: -6.8%

How did Cn1c(-c2cccc([N+](=O)[O-])c2)[n+](C)c2ccccc21 do in these assays?
HT1080NT lethal: -0.9%; TDP1 cell CPT: 7.31µM*; DT40 TDP1 no CPT: 3.26µM*; KB-3-1 cytotox: inactive; KB-V1 MDR tox: inactive; HT1080 IDH1KD tx: -25.3%

Results for COc1cc(OC)cc(-c2nc3ccccc3c(=O)n2OC(=O)c2ccc(C)c(C)c2)c1 ?
HT1080NT lethal: inconclusive; TDP1 cell CPT: inconclusive; DT40 TDP1 no CPT: inconclusive; KB-3-1 cytotox: inactive; KB-V1 MDR tox: inconclusive; HT1080 IDH1KD tx: inconclusive

Results for CCOC(=O)c1ccc(S(=O)(=O)N2CCN(c3nc(-c4cccs4)nc4ccccc34)CC2)cc1 ?
TDP1 cell CPT: -19.8%; DT40 TDP1 no CPT: -22.2%; KB-3-1 cytotox: inactive; KB-V1 MDR tox: inactive

What do the screens show for `Cc1ccc(-c2ccccc2NC(=O)CCl)o1`?
HT1080NT lethal: 0.5%; TDP1 cell CPT: 14.6µM*; DT40 TDP1 no CPT: 20.6µM*; KB-3-1 cytotox: inactive; KB-V1 MDR tox: inactive; HT1080 IDH1KD tx: 1.1%[9.24 µM]

How did Cc1ccccc1NS(=O)(=O)c1ccc(C(=O)N2CCN(c3ccccc3O)CC2)cc1 do in these assays?
HT1080NT lethal: 3.4%; TDP1 cell CPT: 11.6µM*; DT40 TDP1 no CPT: 14.6µM*; HT1080 IDH1KD tx: 8.2%

How did COc1cc(NC(=O)CN(C)C2CCCCC2)c(C)cc1[N+](=O)[O-] do in these assays?
HT1080NT lethal: 3.1%; TDP1 cell CPT: -69.2%; DT40 TDP1 no CPT: inconclusive; KB-3-1 cytotox: inactive; KB-V1 MDR tox: 4.11µM*; HT1080 IDH1KD tx: 21.7%

What do the screens show for `CS(=O)(=O)n1nc(-c2ccco2)nc1NCc1ccccc1Cl`?
TDP1 cell CPT: inconclusive; DT40 TDP1 no CPT: 18.4µM*; KB-3-1 cytotox: inactive; KB-V1 MDR tox: inactive

How did Cc1nc(-c2ccc(C(=O)Nc3cccc(Br)c3)cc2)cs1 do in these assays?
HT1080NT lethal: inconclusive; TDP1 cell CPT: inconclusive; DT40 TDP1 no CPT: 20.6µM*; KB-3-1 cytotox: inactive; KB-V1 MDR tox: inactive; HT1080 IDH1KD tx: inconclusive
